# Bioassay records (PubChem)
# The sample as a whole holds a higher share of hits than the screen did.
# CD40 NFkB inh: CD40 pathway inhibition in BL2 cells; BL2 NF-kB luciferase reporter, CD40L-induced, 4 h; inhibition, % at 10 µM; 83,000 tested, 0.94% active;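 active = mean inhibition of at least 50% with a set share of replicates also reaching that level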;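 note: 0% = neutral control wells and 100% = IKK inhibitor VII at 50 µM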
# Active calls of the source: *; ! = repeats disagree; [ ] = dose if it differs, or a comment.
SMILES,CD40 NFkB inh
CC(C)OC(=O)N(C)C[C@H]1OCc2ccccc2-c2ccccc2C(=O)N([C@@H](C)CO)C[C@H]1C,16
COc1cccc(CC(=O)OCC(=O)NNC(=O)c2ccc(Br)cc2)c1,-1
Nc1c(C(=O)N2CCOCC2)sc2nc3c(cc12)CCC3,-51
COCCNC(=O)c1cc2c(c(-c3cccc(C4=CCCC4)c3)n1)[C@H](CCO)N([S@@](=O)C(C)(C)C)C2,-6
N#C[C@@H]1N[C@H](CO)[C@@H]1c1ccc(C#Cc2ccccc2F)cc1,-43[25 µM]
Oc1ccc(CN2CCN(c3ccccc3)CC2)c2cccnc12,-13
COc1ccc(-c2ccc3c(c2)[C@@H]2[C@@H](CCN2C(=O)C2CC2)[C@H](CO)N3C)cc1,40
C[C@@H]1CN([C@H](C)CO)C(=O)c2c(c3ccccc3n2C)-c2ccccc2CO[C@@H]1CN(C)S(=O)(=O)c1cccc(F)c1,-8
COc1ccc(NC(=O)N2C[C@@H]3N[C@H](C2)C3c2ccc(-c3cccc(F)c3)cc2)cc1 (stereo partly drawn),-5[25 µM]
O=C(C[C@H]1CC[C@H]2[C@@H](COC[C@H](O)CN2CC2CCOCC2)O1)NCC1CCCCC1,1[25 µM]
Cc1cc(C(=O)CN2C(=O)c3ccccc3S2(=O)=O)c(C)n1CC1CCCO1 (stereo not drawn),13
CCN(CC)CCn1c2ccccc2c(=O)c2c(O)ccc(O)c21,-12
C[C@@H]1CN([C@H](C)CO)C(=O)c2c(c3ccccc3n2C)-c2ccccc2CO[C@H]1CN(C)S(=O)(=O)c1ccc([N+](=O)[O-])cc1,37[25 µM]
Cc1cc(C(=O)COC(=O)Cc2ccc(Cl)cc2)c(C)n1C,-9
OCCN1CCN(CCCN2c3ccccc3Sc3ccc(C(F)(F)F)cc32)CC1,51*
COc1ccc(C(=O)Nc2ccc3c(c2)OCCO3)c(OC)c1,-26
Cc1noc(C)c1S(=O)(=O)Nc1ccc2c(c1)C(=O)N([C@H](C)CO)C[C@H](C)[C@@H](CN(C)C(=O)Nc1cccc3ccccc13)OCCCC[C@@H](C)O2,0[25 µM]
C[C@@H](NC(=O)C[C@@H]1CC[C@H]2[C@H](COc3ccc(NC(=O)C4CCOCC4)cc3C(=O)N2C)O1)c1ccccc1,0[25 µM]
CC(C)C#Cc1ccc([C@H]2[C@H](C#N)N(C(=O)c3ccccn3)[C@H]2CO)cc1,15[25 µM]
CN1c2ccc(-c3cccc(F)c3)cc2[C@@H]2[C@@H](CCN2C(=O)C2CC2)[C@H]1CO,-97
CCCCCCCCCC[n+]1cccc2c3ccccc3ccc21,94*
COc1ccc2c3c(n(C)c2c1)[C@H](CO)N(C(=O)Nc1ccc(F)cc1)CC31CCN(C(=O)Nc2ccc(F)cc2F)CC1,68*[25 µM]
OC[C@H]1[C@H]2c3ccccc3NC[C@H]2N1Cc1ccccc1Cl,-3[25 µM]
Cn1cnc([N+](=O)[O-])c1Oc1ccccc1,12
CC1CCN(Cc2nnnn2CCCC(=O)N(C)C(C)c2ccccn2)CC1 (stereo not drawn),-8
SMILES,CD40 NFkB inh
C[C@@H]1CN([C@@H](C)CO)C(=O)c2c(c3ccccc3n2C)-c2ccccc2CO[C@H]1CN(C)Cc1ccccc1,49*
Cc1ccc(-c2cnc3c(c2)C(=O)N([C@@H](C)CO)C[C@H](C)[C@H](CN(C)C(=O)CN(C)C)O3)cc1,-14[25 µM]
COC(=O)C1C(C(=O)OC)C1(c1ccccc1)c1ccccc1 (stereo not drawn),3
CC(=O)N(C)c1ccc(C=C2C=Cc3ccccc32)cc1,72*
O=C(OC1CCOC1=O)c1ccccc1C(=O)c1ccc(Cl)c([N+](=O)[O-])c1 (stereo not drawn),78*
COc1ccc(-c2ccc3c(c2)[C@H]2[C@H](CCN2S(=O)(=O)c2ccc(OC)cc2)[C@H](CO)N3C)cc1,-4[25 µM]
O=C(C[C@@H]1C[C@H]2c3cc(NC(=O)C4CCOCC4)ccc3O[C@H]2[C@@H](CO)O1)NCc1cc(F)ccc1F,-12[25 µM]
CN(C)CC(=O)N1[C@H](C#N)[C@H](c2ccccc2-c2ccc(C(=O)N(C)C)cc2)[C@@H]1CO,-13[25 µM]
C[C@@H]1CN(C)C(=O)c2ccccc2O[C@@H]1CN(C)S(C)(=O)=O,-1
O=C1N[C@@H](Cc2ccccc2)COCc2cn(nn2)CC[C@@H]1Cc1ccccc1,-5
C[C@@H]1CN([C@@H](C)CO)C(=O)Cc2cc(NS(=O)(=O)c3ccc(F)cc3)ccc2O[C@@H]1CN(C)Cc1ccncc1,3[25 µM]
Cc1cnc(NC(=O)c2cc3ccccc3o2)s1,56*
C/C=C/c1ccc([C@@H]2[C@@H](CN(C(=O)COC)C(C)C)N(C(C)=O)[C@H]2CO)cc1,9[25 µM]
CN(C)Cc1csc(NC(=O)Nc2cccc(Cl)c2)n1,-13
O=C(C[C@H]1C[C@H]2c3cc(NC(=O)Nc4ccccc4)ccc3O[C@H]2[C@H](CO)O1)NCCN1CCCCC1,1[25 µM]
N#C[C@H]1[C@H](c2ccc(C#Cc3ccccc3F)cc2)[C@@H](CO)N1C(=O)C1CCC1,62*
Cc1cc(OCC(=O)OCC(=O)NCc2ccco2)ccc1Cl,31*
CC(C)NC(=O)N1[C@H](CO)[C@@H](c2ccc(C#CC3CC3)cc2)[C@@H]1C#N,6[25 µM]
O=[N+]([O-])c1ccc(N2CCN(c3ccc(Cl)nn3)CC2)cc1NC1CC1,13
CO[C@H]1CN(C)C(=O)c2cc(NC(=O)NC3CCCCC3)ccc2OC[C@H](C)N(C)C[C@H]1C,1
CN(C)CC(=O)N1C[C@@H]2[C@H](c3ccccc31)[C@H](CO)N2C(=O)c1ccccn1,-6[25 µM]
Cc1ccc(-c2c(C#N)c(N)nc3c2CCCC3)o1,5
C/C=C/c1ccc([C@H]2[C@@H](CO)N(c3ncc(CC)s3)[C@H]2C#N)cc1,45[25 µM]
Cc1cc(SCC(=O)NC2(C#N)CCCCC2)nc2c(C)cccc12,-2
CC(C)OC(=O)c1cn(Cc2c(F)cccc2F)c2sc(-c3ccc(NC(=O)C(C)C)cc3)c(CN(C)Cc3ccccc3)c2c1=O,54*[25 µM]
SMILES,CD40 NFkB inh
O=S(=O)(c1cccc2cnccc12)N1CCCNCC1,-6[25 µM]
CC(C)Cc1ccc(C(C)/C=C2/CCC(CN3CCCCC3)C2=O)cc1 (stereo not drawn),66*
CN1C(=O)c2cc(NS(=O)(=O)c3cccc(F)c3)ccc2OC[C@H]2O[C@H](CC(=O)N3CCc4ccccc4C3)CC[C@H]21,-1[25 µM]
COc1ccc(C#Cc2ccc3c(c2)[C@@H]2[C@@H](CCN2C(=O)C2CC2)[C@H](CO)N3)cc1,-1
C/C=C/c1ccc([C@@H]2[C@H]3CN(Cc4ccc(F)cc4)CC(=O)N3[C@H]2CO)cc1,8[25 µM]
Cc1cc(C(=O)COC(=O)c2ccco2)c(C)n1Cc1ccco1,101*
CC(=O)Nc1ncnc2c1c(-c1ccc(Cl)cc1)nn2C(C)(C)C,7
O=C(OCC(=O)N1CCN(c2ccccc2)CC1)c1cccs1,-44
CCOC(=O)C1CCN(C(=O)c2cccs2)CC1,9
Cc1nn(Cc2ccccc2)c(C)c1C(=O)OCC(=O)c1cc(C)n(CC(F)(F)F)c1C,11
O=C(Nc1ccccc1F)N1CCCCN2[C@H](CO)[C@H](c3ccc(/C=C/c4ccccc4)cc3)[C@H]2C1,89*[25 µM]
